Source: PubChem BioAssay (Tox21)
Results filed as inconclusive are left out. Active and inactive are the calls of the source. Unless noted, calls follow the shape of the full dose curve.

How the values were obtained:
[1] = Nuclear factor erythroid 2-related factor 2/antioxidant responsive element (Nrf2/ARE) small molecule agonists: qHTS cell viability counter screen in human keratinocytes (AID 1919968; active = well fitted curve in the direction sought with a large enough effect in the repeat runs; an effect the other way counts as inactive or inconclusive; also: nearly all actives have a fitted effect of over 55% in size)
Procedure, shortened: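 Seed 1,500 KeratinoSens cells per well, then incubate 5 h at 37 C/5% CO2. Add compounds in DMSO and incubate 23 h. Add CellTiter-Fluor, wait 1 h and read fluorescence.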

[2] = Nuclear factor erythroid 2-related factor 2/antioxidant responsive element (Nrf2/ARE) small molecule agonists: luciferase reporter gene qHTS assay in human keratinocytes (AID 1919969); also: nearly all actives have a fitted effect of over 35% in size
[3] = molecular target: Gonadotropin-releasing hormone receptor (Homo sapiens) (UniProt P30968); test: Human gonadotropin-releasing hormone receptor (GnRHR) small molecule agonists, calcium flux assay in GnRHR-HEK293 cells (AID 1920063); also: nearly all actives have a fitted effect of over 35% in size
Procedure, shortened: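 Cells: HEK293 stably expressing human GnRHR. Steps: overnight (18 h) culture, 1 h calcium dye loading at 37 C, compound addition, kinetic fluorescence read at 480/540 nm. Each compound tested at 15 concentrations in triplicate.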

[4] = molecular target: KiSS-1 receptor (Homo sapiens) (UniProt Q969F8); test: Human kisspeptin (KISS1R) small molecule agonists, calcium flux assay in KISS1R-HEK293 cells (AID 1920064; active = well fitted curve in the direction sought with a large enough effect in the repeat runs; an effect the other way counts as inactive or inconclusive)
Procedure, shortened: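 Cells plated and incubated 18 h; dye added, 1 h at 37 C; compounds in DMSO pinned in; signal read at 480/540 nm every second for 3 min. Each compound tested at 15 concentrations in triplicate.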

[5] = G protein-coupled receptor (GPCR) small molecule agonists, calcium flux assay: HEK293 wild type cell line counter screen (AID 1920065)
Procedure, shortened: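 Counter-screen of the Tox21 10K library for non-specific calcium release: dye-loaded cells received compounds in DMSO and were monitored by kinetic fluorescence (480/540 nm, 3 min). Fifteen concentrations, run in triplicate.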

[6] = p53 small molecule agonists, cell-based qHTS assay with human liver microsomes (AID 1963577);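 also: p53 response element beta-lactamase reporter cells with liver microsomes plus NADPH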
Procedure, shortened: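 In this qHTS, p53 response-element beta-lactamase cells receive test compound together with a microsome/NADPH activating system (0.5 mg/mL final each) and are incubated 16 h at 37 C before LiveBLAzer fluorescence detection.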

[7] = p53 small molecule agonists, cell-based qHTS assay with rat liver microsomes (AID 1963578)
Procedure, shortened: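 Agonist mode in p53RE-bla reporter cells, with compounds co-incubated 16 h at 37 C alongside 0.5 mg/mL rat liver microsomes and 0.5 mg/mL NADPH (final), followed by a 2 h LiveBLAzer detection step.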

[8] = p53 small molecule agonists, cell-based qHTS assay with human liver microsomes: qHTS cell viability counter screen (AID 1963579); also: nearly all actives have a fitted effect of over 45% in size
Procedure, shortened: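 Metabolically activated exposure: compounds, human liver microsomes and NADPH (0.5 mg/mL final apiece) were added to p53RE-bla cells seeded 5 h earlier, left 16 h at 37 C, and then assessed for viability by CellTiter-Glo luminescence.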

[9] = p53 small molecule agonists, cell-based qHTS assay with rat liver microsomes: qHTS cell viability counter screen (AID 1963580); also: nearly all actives have a fitted effect of over 45% in size
Procedure, shortened: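 In HCT-116 cells carrying a p53 response element-bla reporter, compounds were metabolically activated in situ by rat liver microsomes with NADPH over 16 h. Cell ATP content then served as the cytotoxicity measure.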

[10] = p53 small molecule agonists, cell-based qHTS assay: qHTS cell viability counter screen (AID 1963581); also: nearly all actives have a fitted effect of over 45% in size
Procedure, shortened: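 Cells: HCT-116 with p53 response element-driven beta-lactamase. Treatment: 16 h, 37 C, compounds in DMSO. Read: CellTiter-Glo luminescence after 30 min RT.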

[11] = p53 small molecule agonists, cell-based qHTS assay (AID 1963582; active = well fitted activation curve with a large enough effect in the signal ratio in the repeat runs, not every such curve was filed as active; the % refers to the signal ratio)
Procedure, shortened: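 Quantitative HTS in p53RE-bla cells: after a 5 h settling period, compounds delivered in DMSO were left on cells for 16 h at 37 C, and reporter induction was measured as fluorescence following 2 h substrate loading.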

[12] = molecular target: 5-hydroxytryptamine receptor 2A (Homo sapiens) (UniProt P28223); test: 5-hydroxytryptamine receptor 2A (HTR2A) small molecule agonists, cell-based qHTS assay (AID 1963587); also: nearly all actives have a fitted effect of over 30% in size
Procedure, shortened: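 HTR2A-CHO cells, plated 18 h at 37 C/5% CO2, dye-loaded 1 h at 37 C; compounds in DMSO added by pin tool (agonist mode). Intracellular calcium flux read as kinetic fluorescence on FDSS over 2 min at 1 s intervals.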

[13] = molecular target: Muscarinic acetylcholine receptor M1 (Homo sapiens) (UniProt P11229); test: Cholinergic receptor muscarinic 1 (CHRM1) small molecule agonists, cell-based qHTS assay (AID 1963589); also: nearly all actives have a fitted effect of over 35% in size
Procedure, shortened: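 Agonist-mode qHTS in CHO cells stably carrying human muscarinic M1. Intracellular calcium is tracked by fluorescence every second after compound transfer; each compound runs at 15 concentrations in three independent runs.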

[14] = cAMP Responsive Elements (CRE) small molecule agonists, cell-based qHTS assay (AID 1963590)
Procedure, shortened: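 Agonist mode qHTS in CRE-bla HEK 293T cells: compounds dosed from DMSO for 3 h at 37 C/5% CO2, followed by LiveBLAzer B/G FRET substrate for 2 h at room temperature.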

[15] = cAMP Responsive Elements (CRE) small molecule antagonists, cell-based qHTS assay (AID 1963591; active = well fitted inhibition curve with a large enough effect in the signal ratio in the repeat runs, not every such curve was filed as active; the % refers to the signal ratio)
Procedure, shortened: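 Antagonist mode: test compounds are co-incubated with the adenylyl cyclase activator NKH477 (0.25 uM final) on CRE-bla HEK293T cells for 3 h at 37 °C, followed by LiveBLAzer substrate loading.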

[16] = molecular target: Beta-2 adrenergic receptor (Homo sapiens) (UniProt P07550); test: Adrenergic beta2 receptor (ADRB2) small molecule antagonists, cell-based qHTS assay (AID 1963592); also: series mostly up to about 92 µM; nearly all actives have a fitted effect of over 50% in size
Procedure, shortened: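 Cells (CHO, stable ADRB2 overexpression) incubated 18-20hr at 37C; compounds added from DMSO; agonist mix (1nM isoproterenol, 100uM IBMX, 25uM Ro-20-1724) added; 0.5hr RT; d2-cAMP and anti-cAMP-cryptate added; 1hr RT; 665/615 nm read.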

[17] = molecular target: D(2) dopamine receptor (Homo sapiens) (UniProt P14416); test: Dopamine D2 receptor (DRD2) small molecule agonists, cell-based qHTS assay (AID 1963594); also: nearly all actives have a fitted effect of over 35% in size
Procedure, shortened: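 HEK293 cells stably expressing DRD2 were cultured 24 h at 37 C, then given Ro20-1724 (0.1 mM final) and compounds for 10 min at room temperature. NKH477 (200nM) was then added for 30 min. cAMP was read by HTRF.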

[18] = molecular target: Muscarinic acetylcholine receptor M1 (Homo sapiens) (UniProt P11229); test: Cholinergic receptor muscarinic 1 (CHRM1) small molecule antagonists, cell-based qHTS assay (AID 1963588); also: nearly all actives have a fitted effect of over 40% in size
Procedure, shortened: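 CHRM1-CHO calcium-flux assay, antagonist mode. Cells were seeded 18 h, dye-loaded 1 h at 37 C and given compound for 5 min at RT, then acetylcholine was added at 50nM. FDSS fluorescence was read 3 min; 15 concentrations, three runs.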

[19] = molecular target: Beta-2 adrenergic receptor (Homo sapiens) (UniProt P07550); test: Adrenergic beta2 receptor (ADRB2) small molecule agonists, cell-based qHTS assay (AID 1963593);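 also: CHO cells stably overexpressing human ADRB2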
Procedure, shortened: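 CHO cells stably over-expressing ADRB2 were plated overnight at 37C, then dosed with compounds plus a stimulation mix containing 100uM IBMX and 25uM Ro-20-1724 for 0.5hr at room temperature. cAMP was measured by HTRF competition, 1hr.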

[20] = molecular target: D(2) dopamine receptor (Homo sapiens) (UniProt P14416); test: Dopamine D2 receptor (DRD2) small molecule antagonists, cell-based qHTS assay (AID 1963595; active = well fitted inhibition curve with a large enough effect in the signal ratio in the repeat runs, with a control signal flat; the % refers to the signal ratio)
Procedure, shortened: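 Cells were plated and grown for 24 h at 37 °C. Ro20-1724 (0.1 mM final) went in first, then compound for 10 min. NKH477 (200 nM) with quinpirole (12 nM) followed for 30 min at RT, then HTRF detection reagents for 1 h.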

Measured: Potency

Chain of Beta-2 adrenergic receptor (Homo sapiens) (P07550 whole entry, looked up): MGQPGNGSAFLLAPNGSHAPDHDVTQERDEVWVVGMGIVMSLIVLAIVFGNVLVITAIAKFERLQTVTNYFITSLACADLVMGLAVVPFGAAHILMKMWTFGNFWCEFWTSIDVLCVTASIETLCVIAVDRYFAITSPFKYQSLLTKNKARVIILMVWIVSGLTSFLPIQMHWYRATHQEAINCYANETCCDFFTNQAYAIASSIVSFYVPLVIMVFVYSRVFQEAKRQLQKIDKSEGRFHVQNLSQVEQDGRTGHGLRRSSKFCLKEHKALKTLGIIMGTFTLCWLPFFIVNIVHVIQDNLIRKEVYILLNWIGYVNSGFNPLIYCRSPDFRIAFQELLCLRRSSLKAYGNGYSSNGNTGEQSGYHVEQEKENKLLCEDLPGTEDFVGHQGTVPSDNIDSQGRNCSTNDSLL
Chain of KiSS-1 receptor (Homo sapiens) (Q969F8 whole entry, looked up): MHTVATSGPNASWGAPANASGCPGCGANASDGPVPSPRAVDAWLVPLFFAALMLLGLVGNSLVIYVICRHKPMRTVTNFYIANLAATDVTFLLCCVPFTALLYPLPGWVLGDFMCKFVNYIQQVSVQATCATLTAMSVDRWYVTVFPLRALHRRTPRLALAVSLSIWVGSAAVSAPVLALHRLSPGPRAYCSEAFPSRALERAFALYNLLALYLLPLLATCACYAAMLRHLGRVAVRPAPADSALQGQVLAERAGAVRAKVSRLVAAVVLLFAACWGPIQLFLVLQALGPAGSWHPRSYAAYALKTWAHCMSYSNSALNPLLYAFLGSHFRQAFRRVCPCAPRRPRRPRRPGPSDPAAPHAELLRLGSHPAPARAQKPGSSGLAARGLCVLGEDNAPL
Chain of D(2) dopamine receptor (Homo sapiens) (P14416 whole entry, looked up): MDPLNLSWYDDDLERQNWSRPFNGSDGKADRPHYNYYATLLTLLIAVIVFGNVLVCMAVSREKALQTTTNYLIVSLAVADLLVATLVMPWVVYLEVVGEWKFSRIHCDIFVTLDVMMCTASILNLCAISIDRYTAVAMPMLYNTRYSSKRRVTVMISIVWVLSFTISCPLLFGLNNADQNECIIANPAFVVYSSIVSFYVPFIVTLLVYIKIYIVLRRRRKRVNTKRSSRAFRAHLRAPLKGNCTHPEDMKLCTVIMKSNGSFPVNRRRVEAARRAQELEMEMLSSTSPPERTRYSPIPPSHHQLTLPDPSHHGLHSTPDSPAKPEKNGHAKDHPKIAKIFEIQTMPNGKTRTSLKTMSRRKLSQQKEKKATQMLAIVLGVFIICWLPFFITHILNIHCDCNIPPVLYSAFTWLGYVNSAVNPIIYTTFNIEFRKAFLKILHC
Chain of Gonadotropin-releasing hormone receptor (Homo sapiens) (P30968 whole entry, looked up): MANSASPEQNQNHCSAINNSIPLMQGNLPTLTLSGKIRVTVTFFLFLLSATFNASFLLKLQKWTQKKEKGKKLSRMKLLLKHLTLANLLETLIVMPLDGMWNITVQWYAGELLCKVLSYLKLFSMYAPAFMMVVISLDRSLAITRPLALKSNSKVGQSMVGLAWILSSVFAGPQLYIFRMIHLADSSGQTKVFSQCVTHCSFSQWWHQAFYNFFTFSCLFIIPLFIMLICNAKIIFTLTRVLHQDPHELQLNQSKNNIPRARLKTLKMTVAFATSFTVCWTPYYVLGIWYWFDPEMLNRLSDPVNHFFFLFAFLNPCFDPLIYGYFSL
Chain of Muscarinic acetylcholine receptor M1 (Homo sapiens) (P11229 whole entry, looked up): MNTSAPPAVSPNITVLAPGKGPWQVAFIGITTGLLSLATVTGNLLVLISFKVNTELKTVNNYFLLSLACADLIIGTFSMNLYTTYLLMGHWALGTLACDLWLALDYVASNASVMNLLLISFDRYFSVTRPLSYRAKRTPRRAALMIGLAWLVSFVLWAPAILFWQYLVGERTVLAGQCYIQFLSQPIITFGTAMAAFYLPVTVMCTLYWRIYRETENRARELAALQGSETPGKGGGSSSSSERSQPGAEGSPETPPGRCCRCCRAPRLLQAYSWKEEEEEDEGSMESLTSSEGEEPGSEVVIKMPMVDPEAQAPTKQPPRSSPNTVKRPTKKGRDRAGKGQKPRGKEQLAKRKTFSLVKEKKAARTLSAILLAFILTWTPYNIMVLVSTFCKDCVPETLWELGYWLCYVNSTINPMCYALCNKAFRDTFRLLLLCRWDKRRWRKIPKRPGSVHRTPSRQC
Chain of 5-hydroxytryptamine receptor 2A (Homo sapiens) (P28223 whole entry, looked up): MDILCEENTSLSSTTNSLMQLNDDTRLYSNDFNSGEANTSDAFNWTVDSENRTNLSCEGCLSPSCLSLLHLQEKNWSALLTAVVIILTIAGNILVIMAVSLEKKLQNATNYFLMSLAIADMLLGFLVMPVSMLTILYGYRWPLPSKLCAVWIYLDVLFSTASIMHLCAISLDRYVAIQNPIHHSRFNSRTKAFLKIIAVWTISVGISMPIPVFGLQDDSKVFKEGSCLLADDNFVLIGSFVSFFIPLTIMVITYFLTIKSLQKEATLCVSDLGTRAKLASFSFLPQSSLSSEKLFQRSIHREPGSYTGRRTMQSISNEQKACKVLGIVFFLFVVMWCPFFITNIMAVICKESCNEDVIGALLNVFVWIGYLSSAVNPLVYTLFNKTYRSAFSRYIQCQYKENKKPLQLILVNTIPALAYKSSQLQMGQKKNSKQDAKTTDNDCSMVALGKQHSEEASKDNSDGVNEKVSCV

C=CCCC
inactive: [1] | [2] | [3] | [4] | [5] | [6] | [7] | [8] | [9] | [10] | [11] | [12] | [13] | [14] | [15] | [16] | [17]

Cc1sccc1Br
inactive: [1] | [2] | [3] | [4] | [5] | [6] | [7] | [8] | [9] | [10] | [12] | [18] | [13] | [14] | [15] | [16] | [19] | [17] | [20]

CCCCC1CCC(=O)O1 (centres undefined)
inactive: [1] | [2] | [3] | [4] | [5] | [6] | [7] | [8] | [9] | [10] | [11] | [12] | [18] | [13] | [14] | [15] | [20]

O=C(O)c1cccc(Cl)c1Cl
inactive: [1] | [2] | [3] | [4] | [5] | [6] | [7] | [8] | [9] | [10] | [11] | [12] | [18] | [13] | [16] | [19] | [17]

FC(F)(F)c1cccc(Cl)c1
inactive: [1] | [2] | [3] | [4] | [5] | [6] | [7] | [8] | [9] | [10] | [11] | [12] | [18] | [15] | [16] | [17] | [20]

c1ccc(CNCc2ccccc2)cc1
inactive: [1] | [2] | [3] | [4] | [5] | [6] | [7] | [8] | [9] | [10] | [11] | [12] | [18] | [13] | [14] | [16] | [19] | [20]

CCCCCCCCC(=O)OCC
inactive: [1] | [2] | [3] | [4] | [5] | [6] | [7] | [8] | [9] | [10] | [11] | [12] | [13] | [14] | [15] | [19] | [17] | [20]

O=c1[nH]c(=O)n([C@H]2CCCO2)cc1F
inactive: [1] | [2] | [3] | [4] | [5] | [6] | [7] | [8] | [9] | [10] | [11] | [14] | [15] | [19] | [17] | [20]
